Hit rate of the full screen: of about 63,000 compounds, about 1,100 (1.7%) were called active. Shown is part of a subset that was picked to be rich in actives. Measured potencies and affinities stand elsewhere. A number with no mark means an inactive call.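 The calls were made as follows: active = compounds whose percent cytotoxicity in the single-dose primary screen, scaled between solvent and toxic-drug controls, exceeds 50; inactive = the rest.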

The test is described as follows: cytotoxicity in KRAS-transformed pancreatic duct cells, primary screen, cell-based, fluorescence, HTS (AID 431).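 Also: 0% = DMSO solvent wells and 100% = doxorubicin-treated wells.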 Particulars: HPDE-C7K KRASV12 cells, Alamar Blue viability, 48 h; at 10 µM; hits give high values. On the technique in general: Alamar Blue is a resazurin reagent that responds to reducing activity.
As for `Cc1nn(C)cc1C1C2=C(CC(C)(C)CC2=O)OC2=C1C(=O)CC(C)(C)C2`, the cytotoxicity was 2.9%. Regarding `CCOC(=O)N1CCN(Cc2nc(N)nc(Nc3ccc(Oc4ccccc4)cc3)n2)CC1`, the cytotoxicity is 28%. Then `COC(=O)Cc1cc(=O)[nH]c(Nc2nc3ccccc3o2)n1`, with 11.4%. Take `Cc1c(S(=O)(=O)N2CCN(c3cccc(C(F)(F)F)c3)CC2)c(=O)n(C)c(=O)n1C`: the cytotoxicity is 5.8%.

Consider `CCOC(=O)c1[nH]c2ccc(C)cc2c1N=CN(CC)CC`, for which the cytotoxicity was 4.8%. For `CC(=O)Nc1ccc(NC(=O)Oc2ccccc2)cc1`, the cytotoxicity is -2.5%.

For the molecule `O=C(O)CCN(CCC(=O)O)S(=O)(=O)c1ccccc1`, the cytotoxicity is -5.5%.

For the molecule `CC(C)CC(=O)N1CCN(S(=O)(=O)c2ccc(F)cc2)CC1`, the cytotoxicity is 0.4%. With `O=C(CSc1ncc(-c2ccccc2)nn1)NCc1ccco1`, the cytotoxicity was -13.8%. As to `COc1cc(S(=O)(=O)N(Cc2cccnc2)Cc2ccco2)ccc1-n1cnnn1`, the cytotoxicity is 6.5%. As to `Nc1c(N2CCN(c3ccccc3)CC2)c2ccccc2oc1=O`, the cytotoxicity was -3.7%. Regarding `Cc1nc2ccc(N)cc2s1`, the cytotoxicity is -7.6%.

`CCc1nc(NCC2CCCO2)c2oc3ccccc3c2n1` (configuration not stated): the cytotoxicity is -29.3%. For `O=C(COC(=O)CN1C(=O)c2ccccc2C1=O)Nc1ncc(Cl)cc1Cl`, the cytotoxicity is -11.3%.

Consider `COc1ccc(Nc2nc3ccccc3nc2C)cc1`, for which the cytotoxicity is 20%. With `COc1ccc(-n2cnnc2SCC(=O)N(C)C2CCS(=O)(=O)C2)cc1` (configuration not stated), the cytotoxicity was 3.5%. Regarding `CCn1c(CNc2nc(-c3ccccc3)cs2)nnc1SCC(=O)NCc1ccco1`, the cytotoxicity was -32.7%.

For `CCOC(=O)C1=C(C)OC(N)=C(C#N)C1c1ccc(OC)c(C)c1OC` (configuration not stated), the cytotoxicity is 2.9%. Take `CCOC(=O)c1c(C)oc2c1c(C=NCC1CCCO1)c(O)c1ccccc12` (configuration not stated): the cytotoxicity is -16.3%. Then `Cc1ccc(-c2nn3c(C)nnc3s2)cc1NC(=O)c1ccc(Br)o1`, with -0.3%; and `CC(C)C1CC(c2csc(N)n2)CCO1` (configuration not stated), with 7.1%; and `COc1ccc2c(c1)c(=O)c(Br)c(C)n2Cc1ccccc1`, with 0.5%. For the molecule `CCOc1ccc(-c2[nH]ncc2Oc2ccccc2OC)c(O)c1`, the cytotoxicity was 61.4% (active). Consider `Cc1nc(SCC#N)c2c3c(sc2n1)CCC3`, for which the cytotoxicity is -15.5%. Then `Cc1nn2c(N3CCN(C(=O)c4ccco4)CC3)cc(C(C)(C)C)nc2c1-c1ccccc1`, with 70.2% (active); and `Cc1cc(C)c2c(=O)n(CC(=O)NCCCN3CCN(c4ccccc4F)CC3)sc2n1`, with 82.2% (active). On to `COc1cc(C2C(C#N)=C(C)NC3=C2C(=O)c2ccccc23)cc(OC)c1OC` (configuration not stated), for which the cytotoxicity was 80.3% (active). Then `CCCn1c(=O)c2ccccc2n2c(SCCOc3ccc(OC)cc3)nnc12`, with -17.4%; and `CCCc1nc(NC2CCCCC2)c(C#N)c2c1COC(C)(C)C2`, with -33.6%. `CCOC(=O)c1c(C)[nH]c(C(=O)OCC(=O)N2CCc3ccccc32)c1C`: the cytotoxicity was -21.3%. Take `CCOC(=O)c1[nH]c(C)c(C(=O)Nc2ccc(C)c(F)c2)c1C`: the cytotoxicity was 0.8%. On to `OCCN1CCN(c2ncnc3c2sc2nc(N4CCOCC4)c4c(c23)CCC4)CC1`, for which the cytotoxicity was 39.9%. Turning to `COc1cccc(C(=O)Nc2nnc(-c3ccc(Cl)cc3)o2)c1`, the cytotoxicity was 85% (active). Consider `CN1CCN(C(=O)c2cc3c(n(-c4ccccc4)c2=O)CC(C)(C)CC3=O)CC1`, for which the cytotoxicity was -5%. Then `Cn1c(=O)c(C(=O)NC2CCCCCCC2)c(O)c2ccccc21`, with 13.6%.

Consider `COc1ccc(-c2nnc3sc(-c4c(OC)cccc4OC)nn23)cc1`, for which the cytotoxicity is 10.6%.

As to `CCOC(=O)c1[nH]c2c(c1C)C(=O)CC(c1ccc(OC)c(OC)c1)C2` (configuration not stated), the cytotoxicity was -13.1%. Take `O=C(Nc1ccccc1C(=O)N1CCN(Cc2ccccc2)CC1)c1ccccn1`: the cytotoxicity is 8.7%. Consider `CCOC(=O)C1CCCN(c2nc3ccccc3nc2C(C#N)C(=O)OCC)C1` (configuration not stated), for which the cytotoxicity was 12.9%.

Regarding `COc1cccc(NC(=O)N2CCC(C(=O)Nc3ccc(C)cc3C)CC2)c1`, the cytotoxicity was -5.2%. Then `COc1ccccc1N1C(=O)C2C3C=CC(C3)C2(C)C1=O` (configuration not stated), with -3.4%; and `Cc1ccc2c(c1)N(C(C)C(=O)NCCc1ccccc1)C(=O)CO2` (configuration not stated), with -4.9%; and `COC(=O)c1[nH]c2c(c1C)C(=O)CC(c1cc(OC)ccc1OC)C2` (configuration not stated), with 18.9%.

On to `O=C(CN1CCN(c2ccccc2F)CC1)Nc1ccccc1F`, for which the cytotoxicity was -7%. As to `O=C(NC1CCCCC1)C(c1ccccc1F)N(Cc1ccco1)C(=O)Cn1nnc2ccccc21` (configuration not stated), the cytotoxicity was 65.1% (active).

As for `CCOC(=O)c1ccc(NC(=O)CCc2nc(-c3ccc(Cl)cc3)no2)cc1`, the cytotoxicity was 0.1%. Consider `c1ccc2c(c1)[nH]c1c(N3CCC4(CC3)OCCO4)ncnc12`, for which the cytotoxicity was 23.3%. Consider `Nc1nnc(N2CCCCC2)s1`, for which the cytotoxicity was -11.2%. Consider `O=C(Nc1ccc2oc(-c3ccccc3)nc2c1)c1cccnc1`, for which the cytotoxicity was 34.5%.

Take `Cn1c(Cn2c(=O)sc3ccccc32)nnc1SCC(=O)N1CCN(c2ccccc2)CC1`: the cytotoxicity is 8.3%. Then `COc1ccccc1CNC(=O)c1ccc(CNc2c(N3CCCC3)c(=O)c2=O)cc1`, with 4.2%.

Take `O=C(Nc1ccccc1N1CCN(C(=O)c2ccc(Cl)cc2)CC1)c1cc2ccccc2o1`: the cytotoxicity was 13.1%.

Regarding `O=C(Nc1cccc(C(F)(F)F)c1)c1cccnc1N1CCN(CCO)CC1`, the cytotoxicity is -13.4%. Then `O=C(CSCc1ccccc1)NC1CCSC1=O` (configuration not stated), with 11.9%; and `O=C(CC1SCCNC1=O)Nc1cc(Cl)cc(Cl)c1` (configuration not stated), with -5.4%. For `COCc1cc(=O)[nH]c(Nc2nc3ccc(C)cc3o2)n1`, the cytotoxicity is 50.7% (active). On to `Cc1cc2c(c(=O)n1CCN(C)C)C(c1ccc(Br)cc1)C(C#N)=C(N)O2` (configuration not stated), for which the cytotoxicity was 54.2% (active). For the molecule `O=C1CC(c2cccc(Cl)c2)Cc2nc(N3CCN(c4ccccc4)CC3)ncc21` (configuration not stated), the cytotoxicity was 61.6% (active).

Take `CCOC(=O)c1ccc(NC(=O)CN2CCc3ccccc3C2)cc1`: the cytotoxicity is 53.1% (active). In the case of `N#CCCC12CCCCC1=Nc1ccccc12` (configuration not stated), the cytotoxicity is -11.5%. With `O=C(Nc1ccc(S(=O)(=O)NCCc2ccccc2)cc1)c1ccc(Br)o1`, the cytotoxicity was 15.9%.

As for `Cn1c(CNc2ccc(Cl)cc2)nc2ccccc21`, the cytotoxicity is -9.8%. For `CCC(=O)Nc1ccc2c(c1)ncn2-c1ccccc1OC`, the cytotoxicity was -32.9%. Then `CCOC(=O)c1c(C)n(C)c2cc(Br)c(C(=O)OC)cc12`, with 5.9%. As to `COc1ccc(CSc2nnc(N)s2)cc1F`, the cytotoxicity is 49.9%. On to `Cc1cccc(NC(=O)c2cc3c(n(-c4ccccc4)c2=O)CCCC3=O)n1`, for which the cytotoxicity is 20%. Then `COc1ccc(-c2oc3ncn4nc(COc5ccccc5)nc4c3c2-c2ccc(OC)cc2)cc1`, with 57.9% (active). As for `Nc1c(NCCCN2CCOCC2)c2ccccc2oc1=O`, the cytotoxicity was 6.2%.

Regarding `O=C(NCC1CCCO1)c1sc(=S)n2c1[nH]c(=O)c1ccc(C(=O)N3CCCCC3)cc12` (configuration not stated), the cytotoxicity is 5.2%.

Turning to `COc1ccc(-c2cc(C(=O)Nc3ccccc3SC)no2)cc1OC`, the cytotoxicity is 1.4%.

In the case of `COc1ccc(OC)c(Nc2nc(-c3ccc(O)c(O)c3)cs2)c1`, the cytotoxicity was 59.5% (active).

For the molecule `O=C(Cn1ncc2c(=O)oc3ccccc3c21)N1CCN(C(=O)c2ccco2)CC1`, the cytotoxicity is 0.4%. As to `CC1CCN(Cc2ccc(NC(=O)CC3Oc4ccccc4NC3=O)cc2)CC1` (configuration not stated), the cytotoxicity was 0.1%. Regarding `Cc1nc(SCc2c(F)cccc2Cl)c2c(=O)n(C)c(=O)n(C)c2n1`, the cytotoxicity was -12.8%. As for `CC1=C(C(=O)Nc2ccccc2)C(c2ccco2)C(C#N)=C(SCC(=O)OC(C)C)N1` (configuration not stated), the cytotoxicity was 49.2%. Consider `O=C(Nc1ccc(N2CCOCC2)cc1)c1ccc2nc(-c3ccco3)c(-c3ccco3)nc2c1`, for which the cytotoxicity was -26.4%. As to `Cc1n[nH]c(C)c1Cc1ccc(C(=O)O)cc1`, the cytotoxicity was -13.2%. As for `Cc1cc(-c2ccccc2)c(C#N)c(SCC(N)=O)n1`, the cytotoxicity is 0.4%.

Take `c1ccc(-c2nc3ccccc3nc2-c2ccccn2)nc1`: the cytotoxicity was 13.9%. Regarding `O=c1oc2cc(O)ccc2c2oc3cc(O)ccc3c12`, the cytotoxicity is 41%.

Consider `CC1=C(C#N)c2nc(N)c(C#N)c(C)c2/C1=C\c1ccccc1`, for which the cytotoxicity is 107% (active). In the case of `CCCCCCOc1ccc(C(=O)n2cnc(N)n2)cc1`, the cytotoxicity is 82.6% (active). As for `CC1=CC(C)(C)Nc2ccc(C)cc21`, the cytotoxicity is -5%. With `CCCCNc1cc(C)nc(NCc2ccccc2)n1`, the cytotoxicity is 82.9% (active). `O=C(CSc1nc(O)cc(=O)n1-c1ccccc1)NCc1ccccc1`: the cytotoxicity is -1%. Then `CCn1c(SCC(=O)Nc2nc(-c3ccc(C)cc3)cs2)nnc1-c1ccccc1O`, with 46.4%.

As for `O=S(=O)(c1cccc(Cl)c1)N1CCCC1`, the cytotoxicity is -5.7%.

With `Cc1ccc(C)c(N(CC(=O)NCc2ccc3c(c2)OCO3)C(=O)CCC(=O)Nc2ccccn2)c1`, the cytotoxicity was -28%. With `CCOC(=O)c1cc2c(c(CSc3nc4ccccc4c(=O)n3Cc3ccco3)c1)OCOC2`, the cytotoxicity was 62.1% (active). Consider `Cc1nonc1NC(=O)Nc1cccnc1`, for which the cytotoxicity is 5.4%. Consider `COc1ccccc1NC(=O)C1=C(C)NC(SCC(=O)c2ccccc2)=C(C#N)C1c1ccco1` (configuration not stated), for which the cytotoxicity was 27.2%. Then `Cn1c(N2CCCC2)nc2c1c(=O)n(Cc1ccc(Cl)cc1)c(=O)n2C`, with 26.3%; and `Cc1cc(N2CCN(c3ccccc3)CC2)nc(-c2ccccc2)n1`, with -1.4%; and `O=C(c1ccc(COc2ccccc2Cl)o1)N1CCN(c2ccccc2)CC1`, with 24%. As to `CCOC(=O)c1[nH]c(C)c(C(=O)N2CCOCC2)c1C`, the cytotoxicity is 4.4%.

Regarding `CCN(CC)c1ccc(NC(=O)C2CCCN(S(=O)(=O)c3cccnc3)C2)c(C)c1` (configuration not stated), the cytotoxicity was -9.5%. Regarding `Cc1cc(C)c(S(=O)(=O)Nc2ccc(O)cc2)cc1C`, the cytotoxicity was 13%.
